Test [1] has as its system W2. The experiment in a line: qHTS profiling for inhibitors of Plasmodium falciparum proliferation (AID 504749).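 Further: 0% = DMSO vehicle and full inhibition = artemisinin control; nearly all actives have a fitted effect of over 60% in size.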 As to conditions: P. falciparum in erythrocytes, SYBR Green DNA, 72 h; series mostly up to 28.7 µM. The method, boiled down:
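P. falciparum-infected erythrocytes (0.3% parasitemia, 2.5% hematocrit final) were exposed to compounds for 72 h at 37 C in 5% CO2, then lysed with SYBR Green buffer overnight at room temperature; parasite DNA fluorescence was normalized to artemisinin and DMSO controls.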
(In general: qHTS replaces the single test concentration by a dilution series.)

Test [2] relates to HACAT. Put plainly: qHTS assay to identify novel small-molecules to repurpose for Merkel cell carcinoma treatment (AID 1296009). Further: nearly all actives have a fitted effect of over 60% in size. Further: potency means the concentration at half of the fitted maximal effect. As to conditions: MCC and control cell lines, CellTiter-Glo viability, 72 h. The method in brief:
(§1)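 Cells exposed to NPC (8-point) and MIPE (11-point) compound dilutions for 72 hr at 37 degree celsius; viability read by CellTiter-Glo luminescence, normalized to no-cell and DMSO in-plate controls.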

In test [3] the test system is CRL-7250. The experiment in a line: Cytotoxic Profiling of Annotated Libraries Using Quantitative High-Throughput Screening (AID 1296008). Further: nearly all actives have a fitted effect of over 60% in size. On max response: on the % scale 0 is the no-effect control and ±100 the full control effect. The settings on record: Five cell lines viability, CellTiter-Glo ATP luminescence, 48-72 h; max response: active compounds read low. The method in brief: (§2)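 Compounds were pin-transferred onto cells and incubated 48 or 72 hr at 37 degree Celsius, 95% humidity. CellTiter-Glo was added, plates sat 10 min at room temperature, then ATP-coupled luminescence was imaged as the viability read-out.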
(ATP-based viability assays read luminescence as a measure of living cells.)

Test [4] concerns HEK293. Described as above. The settings on record: Five cell lines viability, CellTiter-Glo ATP luminescence, 48-72 h; max response: active compounds read low. The method, boiled down: as §2
Test [5] has as its system HaCat. The test is described as above. As to conditions: Five cell lines viability, CellTiter-Glo ATP luminescence, 48-72 h; max response: active compounds read low. The method in brief: as §2
In test [6] the test system is KB-3-1. The description is as above. As to conditions: Five cell lines viability, CellTiter-Glo ATP luminescence, 48-72 h; max response: active compounds read low. The method in brief:
as §2

The subject of test [7] is NIH3T3. Described as above. As to conditions: Five cell lines viability, CellTiter-Glo ATP luminescence, 48-72 h; max response: active compounds read low. The method in brief: as §2
In test [8] the test system is MCC-13. The experiment in a line: qHTS assay to identify novel small-molecules to repurpose for Merkel cell carcinoma treatment (AID 1296009). Further: nearly all actives have a fitted effect of over 60% in size. Further: potency means the concentration at half of the fitted maximal effect. As to conditions: MCC and control cell lines, CellTiter-Glo viability, 72 h; series mostly up to 46 µM. The method in brief:
as §1

The test system of test [9] is MCC-26. The description is as above. The settings on record: MCC and control cell lines, CellTiter-Glo viability, 72 h; series mostly up to 46 µM. The method in brief:
as §1

Test [10] relates to MKL-1. Described as above. As to conditions: MCC and control cell lines, CellTiter-Glo viability, 72 h; series mostly up to 46 µM. The method, boiled down:
as §1

Test [11] deals with MKL-2. The description is as above. As to conditions: MCC and control cell lines, CellTiter-Glo viability, 72 h; series mostly up to 46 µM. The method in brief: as §1
The test system of test [12] is UISO. The test is described as above. As to conditions: MCC and control cell lines, CellTiter-Glo viability, 72 h; series mostly up to 46 µM. The method, boiled down: as §1
In test [13] the test system is WaGa. The test is described as above. The settings on record: MCC and control cell lines, CellTiter-Glo viability, 72 h; series mostly up to 46 µM. The method in brief:
as §1

In test [14] the test system is C33A. Put plainly: Primary qHTS to identify gynecologic anti-cancer compounds using libraries of approved drugs and bioactive compounds (AID 1345084). Further: on the % scale 0 is the no-effect control and ±100 the full control effect; nearly all actives have a fitted effect of over 55% in size. The settings on record: Gynecologic cancer cell panel viability, ATPlite luminescence, 48 h; series mostly up to 57.5 µM. The method in brief:
(§3)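 Luminescence from the ATPlite ATP-monitoring reagent indicates viable cell number; lower signal means cytotoxicity. Cells received compound 16 h after seeding and were exposed for 48 h across five concentrations.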

The subject of test [15] is CAOV3. Described as above. The settings on record: Gynecologic cancer cell panel viability, ATPlite luminescence, 48 h; series mostly up to 57.5 µM. The method, boiled down:
as §3

The test system of test [16] is CASKI. The description is as above. As to conditions: Gynecologic cancer cell panel viability, ATPlite luminescence, 48 h; series mostly up to 57.5 µM. The method, boiled down: as §3
For test [17], the system named is Es-2. The test is described as above. As to conditions: Gynecologic cancer cell panel viability, ATPlite luminescence, 48 h; series mostly up to 57.5 µM. The method, boiled down: as §3
Test [18] relates to HeLa. The test is described as above. The settings on record: Gynecologic cancer cell panel viability, ATPlite luminescence, 48 h; series mostly up to 57.5 µM. The method in brief: as §3
Test [19] concerns HEK293T. Put plainly: qHTS assay to identify novel small-molecules to repurpose for Merkel cell carcinoma treatment (AID 1296009). Further: nearly all actives have a fitted effect of over 60% in size. Further: potency means the concentration at half of the fitted maximal effect. As to conditions: MCC and control cell lines, CellTiter-Glo viability, 72 h; at 44.8 µM (top of the series) unless noted. The method, boiled down:
as §1

Test [20] has as its system NIH3T3. The test is described as above. As to conditions: MCC and control cell lines, CellTiter-Glo viability, 72 h; series mostly up to 44.8 µM. The method in brief: as §1
The mark [21] stands for this setting: at 44.8 µM (top of the series) unless noted.

Structures are written as SMILES. Several values for one entry are separate records, joined by “and”; a condition that tells them apart may be missing. Identical values can stand only once. Inconclusive results are not listed. Values without a mark were called inactive. Activity calls are given as the source filed them. The call rests on the fitted dose curve; in most records, active means well fitted curve in the direction sought with a large enough effect; inconclusive means small, poorly fitted or top-dose-only effect, or another doubt; inactive means no such curve, though single readings can be large; an effect the other way counts as inactive or inconclusive.

`NS(=O)(=O)c1cc(Cl)c(Cl)c(S(N)(=O)=O)c1`: in test [1], the Potency result is “inactive”.
Still for that read-out and setting: the same measure for `COc1ccnc(CS(=O)c2nc3ccc(OC(F)F)cc3[nH]2)c1OC` (configuration not stated): “inactive”.
As for `O=C1C(c2c(O)[nH]c3ccccc23)=Nc2ccccc21`, the outcome in test [2] (at 17.4 µM (top of the series)) and in [2] (at 44.8 µM (top of the series)) was inactive.
For `CN1C(=O)C(Cc2c[nH]c3ccccc23)NC1=S` (configuration not stated), the compound was called inactive in test [2] (at 17.4 µM (top of the series)) and in test [2] (at 44.8 µM (top of the series)).
Regarding `N[C@@H](CC(=O)N1CCn2c(nnc2C(F)(F)F)C1)Cc1cc(F)c(F)cc1F`, the max response in test [3] is -4.16%; in test [4], 1.14%; in test [6] it was -6.59%; in test [7] it was -2.27%. For the same compound, the result in test [5] and in test [2] (setting [21]) was inactive. Also, the Potency entry in [8], in test [9], in test [10], in [11], in [12] and in [13] was “inactive” in each case.
Take `COc1cc([C@H]2Oc3cc([C@H]4Oc5cc(O)cc(O)c5C(=O)[C@H]4O)ccc3O[C@H]2CO)ccc1O`: the result in [3], in test [5] and in test [2] (setting [21]) was inactive. Further, the figures for the max response in [4], in test [6] and in test [7] were -13.7%, -0.459% and 0.0248%, respectively. Also, the Potency result in test [8], in test [9], in [10], in test [12] and in test [13] was “inactive” in each case.
As to `O=C(Nc1ccccc1)Nc1ccc(-c2ccc(C(=O)[C@H]3CCC[C@H]3C(=O)O)cc2)cc1`, the compound was called inactive in test [3], in test [5] and in [2] (setting [21]). The max response in [4] was -0.566%; in test [6] it was 9.29%; in test [7], 3.03%. For the same compound, the Potency result in [8], in test [9], in [10], in [11], in [12] and in test [13] was “inactive” in each case.
For `COc1cc2ncn(-c3cc(OCc4ccccc4S(C)(=O)=O)c(C#N)s3)c2cc1OC`, the max response is 0.002% in test [3], -13.3% in test [4], -2.12% in [6] and -0.819% in test [7]. The result in test [5] and in test [2] (setting [21]) was inactive. For the same compound, the Potency entry in test [8], in test [9], in [10], in test [11], in [12] and in test [13] was “inactive” each time.
Turning to `CN(C)CCN(Cc1ccc(Cl)cc1)c1ccccn1`, the max response is 4.38% in test [3]; -16.3% in [4]; -16.5% and 0.769% in test [6]; -1.04% in test [7]. The call in [5] and in test [2] (setting [21]) was inactive. In addition, the Potency entry in test [8], in test [10], in test [11], in test [12], in [14] and in test [15] was “inactive” throughout. Besides, the Potency result in [16], in [17] and in [18] was “inactive” each time.
Turning to `CCOC(=O)[C@H]1O[C@H]1C(=O)N[C@@H](CC(C)C)C(=O)NCCC(C)C`, the max response in test [3] is -2.98%; in test [5] it was -0.586%; in test [6], 0.158%; in test [7], 1.05%. In addition, the compound was classed as inactive in [4] and in test [19]. Further, the Potency result in test [8], in [10], in test [11], in test [12] and in test [13] was “inactive” throughout.
With `CCOC(=O)[C@@H](N)CCC(=O)N[C@@H](CSCc1ccccc1)C(=O)N[C@@H](C(=O)OCC)c1ccccc1`, the compound was called inactive in [3], in [5] and in test [2] (setting [21]). For the same compound, the results for the max response in test [4], in [6] and in test [7] were -7.26%, -0.167% and 1.31%, respectively. Also, the Potency entry in [8], in test [9], in test [12] and in test [13] was “inactive” in each case.
Consider `O=C1C(CCC(O)c2ccc(F)cc2)C(c2ccc(O)cc2)N1c1ccc(F)cc1` (configuration not stated), for which the Potency result in test [1], in test [8], in [9], in [10], in test [11] and in test [12] was “inactive” throughout. Besides, the Potency result in [13] was “inactive”. Further, the max response is -5.06% in [3], 3.02% in test [5], -2.23% in [6] and 1.16% in test [7]. The result in test [4] and in test [19] was inactive.
Consider `Nc1ncnc2c1ncn2[C@@H]1O[C@H](CO)[C@@H](O)[C@@H]1O`, for which the compound was called inactive in [3], in test [5], in [6] and in test [2] (setting [21]). Moreover, the max response is -0.764% in [4] and 3.26% in test [7]. The Potency entry in test [8], in [9] and in test [12] was “inactive” throughout. Besides, the values for the Potency in [10], in test [11] and in test [13] were 14800 nM (active), 1660 nM (active) and 1050 nM (active), respectively.
Take `Cc1ccc2c(=O)c3cccc(CC(=O)O)c3oc2c1C`: the max response in test [3] was -6.92%; in test [5], -14.4%. For the same compound, the outcome in [4], in test [6], in test [7] and in test [19] was inactive. Further, the Potency result in [8], in test [9], in [10], in test [11], in test [20] and in test [12] was “inactive” each time. Further, in test [13], the Potency entry is “inactive”.
For the compound `CC1C(=O)OC2C(O)C34C5CC(C(C)(C)C)C36C(OC(=O)C6O)OC4(C(=O)O5)C12O` (configuration not stated), the call in test [3], in [5], in test [6] and in [2] (setting [21]) was inactive. Further, the max response is -2.56% in test [4] and -22.7% in [7]. Moreover, the Potency entry in test [8], in test [9], in test [10] and in test [12] was “inactive” in each case.
Turning to `CN[C@@H]1[C@@H](O)[C@@H](O[C@@H]2[C@@H](O)[C@H](O[C@H]3O[C@H](CN)[C@@H](O)[C@H](O)[C@@H]3O)[C@@H](N)C[C@@H]2NC(=O)[C@@H](O)CN)OC[C@]1(C)O`, the compound was classed as inactive in test [3], in test [5], in test [7] and in [2] (setting [21]). The values for the max response in test [4] and in test [6] were 3.66% and 1.73%, respectively. Also, the Potency entry in test [8], in test [9], in test [10], in test [20], in test [12] and in [13] was “inactive” each time.
With `CN(CC=CC#CC(C)(C)C)Cc1cccc2ccccc12`, the results for the max response in [3], in test [6] and in [7] were 1.65%, 4.31% and -1.72%, respectively. In addition, the compound was classed as inactive in test [4], in test [5], in test [2] (setting [21]) and in [19]. Besides, the Potency entry in [8], in test [9], in test [10], in test [11], in test [12] and in test [13] was “inactive” throughout.

The record behind these values is PubChem BioAssay (NCATS).
